Measurements as given in PubChem BioAssay AID624296 (National Center for Advancing Translational Sciences (NCATS), 2012).
Out of some 350,000 compounds screened, about 9,900 (2.8%) were called active. Where a call stands in place of a potency, no number is given. About 15% were inconclusive and are not listed. The call rests on the fitted dose curve; in most records, active means well fitted activation curve with a large enough effect; inconclusive means small, poorly fitted or top-dose-only effect; inactive means no such curve, though single readings can be large or run the other way. The full list was thinned out, with actives kept by preference.

Test: A quantitative high throughput screen for small molecules that induce DNA re-replication in MCF 10a normal breast cells. Further: nearly all actives have a fitted effect of over 50% in size.
Details: MCF 10A DNA re-replication, Hoechst nuclear intensity, 48 h; series mostly up to 46.1 µM
Source text: H Molecular Libraries Probe Production Network [MLPCN]
NIH Chemical Genomics Center [NCGC]
Assay Provider: Melvin DePamphilis, NICHD, NIH
Eukaryotic cells normally restrict genome duplication to once per cell division. When this process is aberrant, DNA re-replication occurs when cells reinitiate DNA replication before the first round of replication is complete. DNA re-replication induces the DNA damage response, arrests cell proliferation, and triggers apoptosis. The cell cycle components cyclin A, Cdt-1, Cdc6 and geminin are critical regulators of this process and their misregulation results in DNA re-replication in normal and cancer cells. To identify compounds that induce re-replication in normal cells, an image-based assay was used to measure DNA content of nuclei, as detected by the fluorescent DNA binding dye, Hoechst. Cell nuclei were imaged by a fluorescence scanning plate imager and compounds that induce DNA re-replication were identified by the increase of nuclei with elevated fluorescence intensity
For screening, 250 cells in 5 uL/well were dispensed into black clear 1536-well plates (Aurora) using a solenoid-based dispenser. Following transfer of 23 nL compound or DMSO vehicle by a pin tool, the plates were incubated 48 hr at 37 C and 5% CO2. After addition of 1 uL/well Hoescht stain, the plates were incubated 40 min at 37 C, 5% CO2 and total intensity of fluorescent objects (nuclei) were enumerated by an Acumen Explorer Ex3 (TTP LabTech) fluorescence scanning plate imager (405 nm excitation, 500-530 nm emission).
Keywords: NIH Roadmap, MLPCN, MLI, MLSMR, qHTS, NCGC, DNA replication, cancer
Potency means the concentration at half of the fitted maximal effect.

SMILES	Potency
CN1CCN(c2ccc(NC(=O)c3ccccc3)cc2)CC1	inactive
O=C(COC(=O)c1ccccc1)c1ccc2c(c1)OCCO2	inactive
CCOc1ccc(NC(=O)CN(C)C(=O)CCSc2ccc(F)cc2)cc1OCC	inactive
O=C(CSc1nc2ccccc2c(=O)n1-c1ccccc1F)N1CCOCC1	inactive
Cc1cccn2c(=O)c3cc(C#N)c(=O)n(CCCN4CCOCC4)c3nc12	18.4 µM (active)
C[C@@H]1CN([C@@H](C)CO)C(=O)c2cccc(NS(=O)(=O)c3ccc(F)cc3)c2O[C@H]1CN(C)C(=O)NC1CCCCC1	inactive
Cc1ccc2nc(-c3ccncc3)cc(C(=O)Nc3ccc(OC(F)F)cc3)c2c1	14.6 µM (active)
COc1ccc(NS(=O)(=O)c2cccc(C(=O)NCCc3ccc(S(N)(=O)=O)cc3)c2)cc1	inactive
COCCCn1c(-c2cccs2)nc2nc3ccccc3nc21	18.4 µM (active)
O=[N+]([O-])c1ccc(O)c(/C=N/Nc2ccccc2[N+](=O)[O-])c1	inactive
CCN(CC)S(=O)(=O)c1ccc(N2CCOCC2)c(NC(=O)C(C)Oc2ccc(F)cc2)c1 (configuration not stated)	inactive
Cc1ccsc1C(=O)OCC(=O)NCCc1ccccc1	inactive
COc1cccc(NC(=O)CN(C)CC(=O)Nc2ccc3c(c2)CCC3)c1	0.651 µM (active)
O=C1CC2(CCCC2)C(=O)N1CN1CCN(S(=O)(=O)c2ccc(F)cc2F)CC1	inactive
COc1ccc(NC(=O)/C(C#N)=C\c2cc(OC)c(OCc3ccc(C(=O)O)cc3)cc2Br)cc1	16.4 µM (active)
COc1cc(/C=C2/C(=O)NN(c3cccc(Cl)c3)C2=O)cc(Br)c1O	inactive
CC(C)c1ccc(OCC(O)CN2CCN(c3ccccn3)CC2)cc1 (configuration not stated)	16.4 µM (active)
O=C(N/N=C/c1ccc(O)c2ccccc12)c1cccnc1	inactive
COc1ccc(C2CC(=O)Nc3cc(C)c(C)cc32)c(OC)c1OC (configuration not stated)	inactive
C=CCSC1=C(C#N)C(c2cc(Br)c(O)c(OC)c2)CC(=O)N1 (configuration not stated)	inactive
COc1ccc(C2CC(=O)Nc3sc(=N)c4c(N)c(C#N)c(N)nc4c32)cc1OC (configuration not stated)	inactive
O=C(CSc1ncn[nH]1)Nc1ccc(Br)cc1Br	inactive
CCOC(=O)CC(=O)CSc1nc(-c2ccccc2)cc(-c2ccc(Cl)cc2)c1C#N	11.6 µM (active)
CC1(C)C[C@H]2C3=CCC4[C@@]5(C)CC[C@H](O)[C@](C)(CO)C5CC[C@@]4(C)[C@]3(C)C[C@@H](O)[C@@]2(CO)[C@@H](O)[C@@H]1O (some centres not stated)	inactive
COC1=CC(=O)OC(c2ccc(OC)cc2)C1 (configuration not stated)	inactive
O=S(=O)(NCC1CN(S(=O)(=O)c2ccc3c(c2)OCCO3)C1)c1c(F)cccc1F	inactive

SMILES	Potency
Cc1ccc(S(=O)(=O)N(C)C2(C)CCS(=O)(=O)C2)cc1 (configuration not stated)	inactive
O=C1CCC/C=C\C[C@@H](CC(=O)N(CCO)Cc2ccccc2)C(=O)NCCO1	inactive
O=C(O)c1ccccc1/C=N/Nc1ccc(S(=O)(=O)Nc2ccc(Cl)cc2)cc1[N+](=O)[O-]	inactive
Cc1cccc(C)c1NC(=O)COC(=O)c1c(C)nn(-c2ccccc2)c1C	inactive
Cc1ccc(C(C)C)cc1OCCN1CCCC1	inactive
CCOC(=O)c1ccccc1NC(=O)COC(=O)C(Cc1c[nH]c2ccccc12)NC(C)=O (configuration not stated)	inactive
Cc1ccc(N(NC(=O)C(C)(C)O)C(=O)c2ccccc2)cc1C	inactive
Cc1ccc(C)c(N2CCN(C(=O)CCc3nc(-c4cccc(C(F)(F)F)c4)no3)CC2)c1	inactive
Cc1ccc(NS(=O)(=O)c2ccc(C(C)C)cc2)cc1S(=O)(=O)N1CCOCC1	inactive
CCCCN(CC(=O)Nc1cccc(S(=O)(=O)N2CCCC2)c1)Cc1nc2ccccc2c(=O)[nH]1	inactive
O=C1C=C(c2cccc(Br)c2)C[C@@H](c2ccc(F)cc2)C1	inactive
CCOC(=O)[C@H]1[C@H]2COc3cc(OC)ccc3[C@@H]2N2C(=O)CN(Cc3ccc(Cl)cc3)C(=O)[C@@]12C	inactive
S=c1[nH]nc(-c2ccco2)n1/N=C/c1ccccc1	inactive
O=C(NCc1ccccc1)C1=C[C@H](C2CC2)C[C@H](OCc2ccc(CO)cc2)O1	inactive
COc1cc(/C=C(\C#N)c2nc3ccccc3[nH]2)ccc1O	inactive
Cc1ccc(NNC(=O)c2c(F)cccc2Cl)cc1Cl	inactive
CCCC(=O)Nc1ccc(C(=O)N/N=C/c2ccc[nH]2)cc1	16.4 µM (active)
COC(=O)[C@]1(CC(C)C)N[C@H](c2ccc(SC3CCCCC3)cc2)[C@@H]2C(=O)N(C)C(=O)[C@@H]21	inactive
O=C(Nc1nc2ccc([N+](=O)[O-])cc2s1)c1ccc(S(=O)(=O)N2CCCc3ccccc32)cc1	2.59 µM (active)
COc1ccc(-c2cc(C(=O)NCCCN3CCCC3=O)c3ccccc3n2)cc1OC	inactive
COc1ccc(-c2nc3n(c2Br)CCC3)cc1	inactive
CN(C)C(=O)N=NC(=O)N(C)C	inactive
C=CCC[C@H](Cc1ccc(F)cc1)C(=O)OC[C@H](C)NC(=O)[C@H](CC=C)CC(=O)N(CCO)Cc1ccccc1	inactive
C/C=C/c1ccc(OCC(=O)NNC(=O)CN(C)S(=O)(=O)c2ccc(C)cc2)c(OC)c1	inactive
Cc1cccc2cc3c(N)c(C(=O)N4CCCc5ccccc54)sc3nc12	1.3 µM (active)
COc1ccc(C(=O)N2CCN(c3ncccn3)CC2)cc1S(=O)(=O)N1CCOCC1	inactive

SMILES	Potency
COc1ccc(CNC(=O)COc2ccccc2C(=O)c2cnn(-c3ccccc3)c2)cc1OC	13 µM (active)
CSc1nc(N(C)NC(=O)c2cccc(C)c2)c2ccccc2n1	0.231 µM (active)
CCOc1cc2ccccc2cc1C(=O)Nc1ccccn1	inactive
CC(NC(=O)c1ccccc1)C(=O)OCC(=O)Nc1cccc(S(=O)(=O)N2CCCC2)c1 (configuration not stated)	inactive
O=C(N/N=C/c1cccnc1)c1cc2ccccc2cc1O	inactive
OCCCNc1nc(-c2ccccc2)c2cc(Cl)ccc2n1	8.2 µM (active)
Cc1ccc(S(=O)(=O)N2C[C@@H]3CCCC[C@@H]3[C@@H](C)[C@H]2c2cn(Cc3ccccc3)c3ccc(F)cc23)cc1	inactive
CN(/N=C/c1ccccc1)C(=S)c1ccccc1	inactive
COc1ccc(CCNc2nc(-c3cccc(NC(C)=O)c3)cs2)cc1OC	inactive
O=C(O)C(c1cccs1)C1(O)CCCCC1 (configuration not stated)	inactive
Cc1ccc(S(=O)(=O)Nc2ccc(F)c(S(=O)(=O)N3CCOCC3)c2)cc1	inactive
CCOC(=O)C(C)n1cnc2c(nnn2-c2cccc(OC)c2)c1=O (configuration not stated)	inactive
CC(C)(C)OC(=O)c1c(N)n(CCCN2CCCC2=O)c2nc3ccccc3nc12	inactive
C=CCN1C2CCCC1CC(NC(=S)Nc1cccc(OC)c1)C2 (configuration not stated)	inactive
CC(Oc1ccc2c(-c3ccccc3)cc(=O)oc2c1)C(=O)NC(Cc1c[nH]c2ccccc12)C(=O)O (configuration not stated)	inactive
COc1cc2c(cc1OC)C1C(=O)c3cc(OS(C)(=O)=O)c(OC)cc3C1N(C)C2=O (configuration not stated)	inactive
COc1ccc(CNC(=O)[C@H](Cc2c[nH]c3ccccc23)NC(C)=O)cc1OC	inactive
O=C(Nc1ccc(NC(=O)c2cccs2)cc1)c1ccc2ccccc2c1	inactive
Cc1cccc(NC(=O)CSc2nc3[nH]ncc3c(=O)[nH]2)c1	inactive
Cc1cccc(NS(=O)(=O)c2ccc(C)c(C(=O)NCc3cccnc3)c2)c1	inactive
Cn1nc(-c2ccccc2)c(CSc2cccc(Cl)c2)c1Cl	5.17 µM (active)
CC(C)(C)c1nnc2sc(SCC(O)=C(C#N)c3nc4ccccc4[nH]3)nn2c1=O	inactive
Cn1nc(-c2ccccc2)c(CO)c1Sc1ccccc1	inactive
Cc1nc(-c2ccc(F)cc2)c(CC(=O)N(C)CC(=O)Nc2c(C)cccc2C)s1	inactive
Cc1ccc(-c2csc(NC(=O)Cn3[nH]c(=O)c4ccccc4c3=O)n2)cc1	3.26 µM (active)
COc1ccc(S(=O)(=O)N2C[C@H]3CON(C)[C@H]3C[C@H]2c2cccc(Br)c2)cc1	inactive

SMILES	Potency
O=C(Nc1ccc(Cl)c(Cl)c1)N1CC=C(c2ccccc2)CC1	14.6 µM (active)
CCC(CO)Oc1cc(NC(=O)c2ccc(Cl)cc2)c2ncn(C(C)C)c2c1 (configuration not stated)	inactive
CCOC(=O)N1CCN(C(=O)c2ccccc2N(Cc2ccccc2)S(=O)(=O)c2ccc(OC)cc2)CC1	13 µM (active)
CCOC(=O)C1=C(C)N(C[C@@H]2CC[C@@H](Cc3ccc(-c4ccccc4)cc3)O2)C(=O)NC1c1ccc([N+](=O)[O-])cc1 (some centres not stated)	inactive
CC(C)c1nnc(NC(=O)C2CCCN2S(=O)(=O)c2ccc(Cl)cc2)s1 (configuration not stated)	inactive
COc1cc(OC)cc(-c2c(-c3cccs3)c3cc(-c4ccc(OC)nc4)ccc3n2C)c1	inactive
Cc1nn(Cc2ccccc2)c(C)c1C(=O)N1CCN(CC(=O)Nc2ccccc2Cl)CC1	inactive
COc1cc(/C=N/Nc2ccc(C)cc2)cc(Br)c1O	25.9 µM (active)
COC(=O)c1c(NC(=O)CSc2nncs2)sc2c1CCCCC2	0.231 µM (active)
O=C(Nc1ccc2ccccc2c1[N+](=O)[O-])c1ccccc1	inactive
Cc1cc(S(=O)(=O)c2cc3ccc(O)c(C)c3oc2=O)ccc1F	10.3 µM (active)
CCn1c(=S)[nH]c2sc3c(c2c1=O)CCCCC3	inactive
COc1ccc(C2(CNC(=O)Cc3ccc(OC)c(OC)c3)CCCC2)cc1	inactive
COc1ccccc1C(=O)c1ccccc1C(=O)c1ccccc1	inactive
COc1ccc(OC)c(S(=O)(=O)Nc2c(C)nn(C)c2C)c1	inactive
CCN(CC)C(=O)c1sc2nc(-c3ccccc3)ccc2c1N	23.1 µM (active)
O=C(O)C1=C[C@H](c2cccs2)C[C@H](OCCCCO)O1	inactive
CC1CN(Cc2ccco2)C(=S)N(c2ccccc2)C1=O (configuration not stated)	inactive
CCc1nc2sc(C(=O)O)c(N)c2c2c1CCCC2	inactive
CC1CC(C)CN(C(=O)COC(=O)c2ccc3ncsc3c2)C1 (configuration not stated)	inactive
COc1ccc(C(=O)COC(=O)CN2C(=O)C3CC=CCC3C2=O)c(OC)c1 (configuration not stated)	inactive
Cc1ccc(Cn2c(C)c3cnn(CC(=O)NCCN4CCOCC4)c(=O)c3c2C)cc1	inactive
COc1cc(/C=C/C(=O)OCC(=O)c2ccccc2)cc(OC)c1OC	inactive
CN(C(=O)c1cccc(NC(=O)Cc2cccc(NC(=O)C3CCCN(C(=O)C4CC4)C3)c2)c1)C1CCC1 (configuration not stated)	inactive
